Assay results as given in the supplement of paper PMC11732987, “Enantioselective OTUD7B fragment discovery through chemoproteomics screening and high-throughput optimisation” (Communications Chemistry, 2025).

What was measured:
Assay in all cases: log2 ratio of Biotin-Ahx-Ub-VS probe labelling (fragment/DMSO); higher = less target engagement (more negative = stronger competition), active = hit call of the paper (q ≤ 0.05, log2 ratio ≤ -1)
Settings in all cases: compound concentration: 200 uM; treatment time: 3 h
USP34 = USP34 (UniProt Q70CQ2)
Sequence of USP34 (Q70CQ2 whole entry, the tested form may be a part): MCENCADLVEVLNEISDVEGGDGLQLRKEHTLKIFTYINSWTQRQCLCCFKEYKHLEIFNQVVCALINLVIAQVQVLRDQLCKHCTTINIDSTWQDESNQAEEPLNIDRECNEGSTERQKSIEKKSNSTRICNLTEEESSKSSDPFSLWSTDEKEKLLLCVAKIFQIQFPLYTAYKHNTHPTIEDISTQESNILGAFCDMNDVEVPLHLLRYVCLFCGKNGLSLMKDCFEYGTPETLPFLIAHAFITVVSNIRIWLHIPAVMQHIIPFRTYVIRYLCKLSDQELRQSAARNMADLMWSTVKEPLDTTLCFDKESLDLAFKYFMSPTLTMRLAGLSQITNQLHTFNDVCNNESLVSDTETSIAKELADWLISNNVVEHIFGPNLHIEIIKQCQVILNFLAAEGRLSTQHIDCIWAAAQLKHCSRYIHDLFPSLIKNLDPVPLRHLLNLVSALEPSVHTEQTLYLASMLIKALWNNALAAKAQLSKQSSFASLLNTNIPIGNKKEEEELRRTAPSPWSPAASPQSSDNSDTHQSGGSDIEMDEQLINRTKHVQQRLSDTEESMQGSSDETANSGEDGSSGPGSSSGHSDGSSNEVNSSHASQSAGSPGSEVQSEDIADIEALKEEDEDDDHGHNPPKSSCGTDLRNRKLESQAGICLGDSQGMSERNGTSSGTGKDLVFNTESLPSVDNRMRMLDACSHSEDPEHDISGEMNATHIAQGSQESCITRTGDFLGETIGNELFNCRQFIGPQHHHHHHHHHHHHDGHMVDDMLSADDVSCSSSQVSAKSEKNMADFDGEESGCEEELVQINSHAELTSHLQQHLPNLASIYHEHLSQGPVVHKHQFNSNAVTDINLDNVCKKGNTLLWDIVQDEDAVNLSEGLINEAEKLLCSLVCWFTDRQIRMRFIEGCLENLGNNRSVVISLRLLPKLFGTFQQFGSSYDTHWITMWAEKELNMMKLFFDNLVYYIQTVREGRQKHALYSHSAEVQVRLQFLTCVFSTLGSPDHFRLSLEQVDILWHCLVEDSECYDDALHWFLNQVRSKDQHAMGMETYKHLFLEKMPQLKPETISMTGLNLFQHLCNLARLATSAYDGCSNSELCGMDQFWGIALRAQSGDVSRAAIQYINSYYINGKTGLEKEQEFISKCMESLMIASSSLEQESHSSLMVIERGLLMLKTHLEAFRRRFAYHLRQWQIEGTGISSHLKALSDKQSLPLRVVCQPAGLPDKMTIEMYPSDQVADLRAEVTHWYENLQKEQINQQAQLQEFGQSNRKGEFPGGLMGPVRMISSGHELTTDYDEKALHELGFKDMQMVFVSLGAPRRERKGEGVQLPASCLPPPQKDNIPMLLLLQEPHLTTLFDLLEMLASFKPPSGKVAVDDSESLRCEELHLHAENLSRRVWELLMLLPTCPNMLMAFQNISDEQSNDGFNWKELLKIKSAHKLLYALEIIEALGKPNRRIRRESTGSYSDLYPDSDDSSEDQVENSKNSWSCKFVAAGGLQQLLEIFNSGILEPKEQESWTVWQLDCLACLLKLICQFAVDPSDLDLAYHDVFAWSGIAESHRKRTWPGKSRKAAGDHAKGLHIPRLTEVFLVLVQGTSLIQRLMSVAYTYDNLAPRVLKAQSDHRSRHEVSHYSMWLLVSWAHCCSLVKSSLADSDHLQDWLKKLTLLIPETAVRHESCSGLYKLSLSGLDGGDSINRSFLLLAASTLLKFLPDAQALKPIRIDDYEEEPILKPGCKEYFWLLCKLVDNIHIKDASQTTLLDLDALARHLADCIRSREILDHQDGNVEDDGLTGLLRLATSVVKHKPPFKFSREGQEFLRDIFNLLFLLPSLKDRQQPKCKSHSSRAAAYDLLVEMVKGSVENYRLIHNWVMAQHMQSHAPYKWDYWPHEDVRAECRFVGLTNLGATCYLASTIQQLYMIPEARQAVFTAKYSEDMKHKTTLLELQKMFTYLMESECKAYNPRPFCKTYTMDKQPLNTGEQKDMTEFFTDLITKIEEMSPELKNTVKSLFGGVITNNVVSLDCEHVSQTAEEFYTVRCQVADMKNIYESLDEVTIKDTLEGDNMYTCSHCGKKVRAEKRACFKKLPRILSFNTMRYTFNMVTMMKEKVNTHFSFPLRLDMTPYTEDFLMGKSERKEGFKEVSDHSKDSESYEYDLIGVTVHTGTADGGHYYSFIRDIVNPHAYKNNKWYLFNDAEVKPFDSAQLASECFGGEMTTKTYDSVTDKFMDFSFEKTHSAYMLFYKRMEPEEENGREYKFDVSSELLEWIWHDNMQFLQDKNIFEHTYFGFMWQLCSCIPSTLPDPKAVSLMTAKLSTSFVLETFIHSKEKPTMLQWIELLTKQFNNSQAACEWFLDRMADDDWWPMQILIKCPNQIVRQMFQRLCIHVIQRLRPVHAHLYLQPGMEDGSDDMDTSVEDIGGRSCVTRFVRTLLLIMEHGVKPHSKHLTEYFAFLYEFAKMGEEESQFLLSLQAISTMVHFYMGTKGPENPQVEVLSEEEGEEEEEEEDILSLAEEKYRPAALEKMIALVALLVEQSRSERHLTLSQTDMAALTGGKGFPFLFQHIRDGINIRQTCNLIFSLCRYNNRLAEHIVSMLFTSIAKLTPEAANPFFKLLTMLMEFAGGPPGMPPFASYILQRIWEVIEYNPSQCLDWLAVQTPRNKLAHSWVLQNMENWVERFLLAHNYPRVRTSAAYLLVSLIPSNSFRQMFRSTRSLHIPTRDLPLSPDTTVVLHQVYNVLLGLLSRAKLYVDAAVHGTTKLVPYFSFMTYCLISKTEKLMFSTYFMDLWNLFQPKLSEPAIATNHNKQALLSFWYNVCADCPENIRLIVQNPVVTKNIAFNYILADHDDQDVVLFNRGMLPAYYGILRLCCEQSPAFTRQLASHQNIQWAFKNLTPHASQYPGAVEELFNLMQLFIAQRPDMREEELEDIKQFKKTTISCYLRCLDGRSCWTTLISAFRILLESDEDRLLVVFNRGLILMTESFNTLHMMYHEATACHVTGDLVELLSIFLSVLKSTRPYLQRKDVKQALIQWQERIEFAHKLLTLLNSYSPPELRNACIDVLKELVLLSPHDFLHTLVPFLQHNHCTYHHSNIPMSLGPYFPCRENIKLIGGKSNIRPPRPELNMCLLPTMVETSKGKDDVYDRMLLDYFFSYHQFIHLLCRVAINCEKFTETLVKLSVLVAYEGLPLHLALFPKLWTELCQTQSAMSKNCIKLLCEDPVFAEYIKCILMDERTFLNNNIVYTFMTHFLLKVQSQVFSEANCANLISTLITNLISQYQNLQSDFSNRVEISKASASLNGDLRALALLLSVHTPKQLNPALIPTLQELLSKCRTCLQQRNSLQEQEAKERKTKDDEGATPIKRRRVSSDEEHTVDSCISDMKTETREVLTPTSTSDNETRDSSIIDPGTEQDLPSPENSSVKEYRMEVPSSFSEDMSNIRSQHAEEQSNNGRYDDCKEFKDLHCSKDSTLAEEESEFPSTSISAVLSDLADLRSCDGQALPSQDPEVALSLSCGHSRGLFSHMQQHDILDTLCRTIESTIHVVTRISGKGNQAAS
Procedure, shortened: (§1)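 Each value is an average log2 ratio of fragment to vehicle, tested by unpaired t-test. The underlying Spectronaut label-free quantities were global-median-normalised, and only proteins with ≥2 unique peptides were included. Triplicate HEK293T lysate samples (495 µg) were exposed to fragment at 200 µM or vehicle for 3 h, then to Biotin-Ahx-Ub-VS at 0.5 µM final for 1 h, before NeutrAvidin enrichment of labelled DUBs, LysC and trypsin digestion, and diaPASEF LC-MS/MS.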

USP36 = target: T1, USP36 (UniProt Q9P275)
T1 sequence (whole entry): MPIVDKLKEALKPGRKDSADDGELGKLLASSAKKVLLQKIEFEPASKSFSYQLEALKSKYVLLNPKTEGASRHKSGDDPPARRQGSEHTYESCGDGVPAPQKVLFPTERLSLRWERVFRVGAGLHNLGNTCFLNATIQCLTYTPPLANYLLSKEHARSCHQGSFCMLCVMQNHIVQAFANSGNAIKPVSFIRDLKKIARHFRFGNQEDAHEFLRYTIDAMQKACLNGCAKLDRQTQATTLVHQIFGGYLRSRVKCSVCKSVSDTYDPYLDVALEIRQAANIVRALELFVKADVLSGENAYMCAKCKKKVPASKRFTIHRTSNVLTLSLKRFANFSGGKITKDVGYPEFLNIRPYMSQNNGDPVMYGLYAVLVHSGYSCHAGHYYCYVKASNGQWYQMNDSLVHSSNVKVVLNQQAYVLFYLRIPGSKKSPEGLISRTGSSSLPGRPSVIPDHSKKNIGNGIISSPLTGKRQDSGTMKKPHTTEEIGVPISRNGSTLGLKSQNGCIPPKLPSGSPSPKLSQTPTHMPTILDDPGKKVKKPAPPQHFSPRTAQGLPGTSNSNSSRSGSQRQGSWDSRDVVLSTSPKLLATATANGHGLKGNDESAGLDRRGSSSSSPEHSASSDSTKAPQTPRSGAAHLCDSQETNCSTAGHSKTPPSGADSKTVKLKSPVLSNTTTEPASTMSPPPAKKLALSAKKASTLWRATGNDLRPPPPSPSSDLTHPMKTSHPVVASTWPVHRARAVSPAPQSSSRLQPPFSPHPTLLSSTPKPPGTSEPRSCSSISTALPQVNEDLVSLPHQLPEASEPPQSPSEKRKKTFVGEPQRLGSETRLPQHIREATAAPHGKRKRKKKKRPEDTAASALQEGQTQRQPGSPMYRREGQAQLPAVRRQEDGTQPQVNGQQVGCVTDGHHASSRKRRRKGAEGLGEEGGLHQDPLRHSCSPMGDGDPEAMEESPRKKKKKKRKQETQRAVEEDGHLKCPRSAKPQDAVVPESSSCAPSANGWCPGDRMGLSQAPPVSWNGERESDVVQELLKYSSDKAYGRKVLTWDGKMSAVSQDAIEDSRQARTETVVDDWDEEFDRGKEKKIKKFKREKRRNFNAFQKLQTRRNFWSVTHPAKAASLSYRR
Procedure, shortened: as §1

USP38 = target: T2, USP38 (UniProt Q8NB14)
T2 sequence (whole entry): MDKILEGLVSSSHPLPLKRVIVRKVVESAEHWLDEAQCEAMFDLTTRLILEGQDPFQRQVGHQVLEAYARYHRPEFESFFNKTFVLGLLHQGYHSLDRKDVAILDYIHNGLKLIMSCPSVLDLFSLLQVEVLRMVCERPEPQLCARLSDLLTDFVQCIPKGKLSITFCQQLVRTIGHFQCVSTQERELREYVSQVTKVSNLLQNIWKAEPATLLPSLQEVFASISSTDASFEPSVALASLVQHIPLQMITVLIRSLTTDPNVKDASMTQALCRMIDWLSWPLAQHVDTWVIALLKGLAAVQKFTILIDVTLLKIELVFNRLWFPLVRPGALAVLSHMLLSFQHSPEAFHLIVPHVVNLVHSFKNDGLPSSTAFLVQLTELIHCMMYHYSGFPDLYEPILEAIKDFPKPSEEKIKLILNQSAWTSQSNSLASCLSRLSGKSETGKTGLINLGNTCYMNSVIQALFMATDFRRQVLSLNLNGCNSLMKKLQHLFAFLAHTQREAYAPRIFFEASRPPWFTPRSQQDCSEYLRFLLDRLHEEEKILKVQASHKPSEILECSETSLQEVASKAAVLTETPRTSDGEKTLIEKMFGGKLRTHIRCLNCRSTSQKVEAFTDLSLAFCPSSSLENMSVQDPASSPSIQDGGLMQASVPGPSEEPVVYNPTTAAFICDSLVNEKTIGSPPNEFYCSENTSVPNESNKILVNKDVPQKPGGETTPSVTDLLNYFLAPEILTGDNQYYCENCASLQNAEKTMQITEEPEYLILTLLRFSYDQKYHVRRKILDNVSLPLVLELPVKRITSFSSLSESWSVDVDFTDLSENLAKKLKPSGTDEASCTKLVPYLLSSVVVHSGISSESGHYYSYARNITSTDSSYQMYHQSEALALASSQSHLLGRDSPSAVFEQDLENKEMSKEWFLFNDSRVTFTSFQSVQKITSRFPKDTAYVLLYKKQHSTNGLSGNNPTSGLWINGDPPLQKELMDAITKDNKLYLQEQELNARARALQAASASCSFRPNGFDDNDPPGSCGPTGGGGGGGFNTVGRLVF
Procedure, shortened: as §1

USP39 = target: T3, USP39 (UniProt Q53GS9)
T3 sequence (whole entry): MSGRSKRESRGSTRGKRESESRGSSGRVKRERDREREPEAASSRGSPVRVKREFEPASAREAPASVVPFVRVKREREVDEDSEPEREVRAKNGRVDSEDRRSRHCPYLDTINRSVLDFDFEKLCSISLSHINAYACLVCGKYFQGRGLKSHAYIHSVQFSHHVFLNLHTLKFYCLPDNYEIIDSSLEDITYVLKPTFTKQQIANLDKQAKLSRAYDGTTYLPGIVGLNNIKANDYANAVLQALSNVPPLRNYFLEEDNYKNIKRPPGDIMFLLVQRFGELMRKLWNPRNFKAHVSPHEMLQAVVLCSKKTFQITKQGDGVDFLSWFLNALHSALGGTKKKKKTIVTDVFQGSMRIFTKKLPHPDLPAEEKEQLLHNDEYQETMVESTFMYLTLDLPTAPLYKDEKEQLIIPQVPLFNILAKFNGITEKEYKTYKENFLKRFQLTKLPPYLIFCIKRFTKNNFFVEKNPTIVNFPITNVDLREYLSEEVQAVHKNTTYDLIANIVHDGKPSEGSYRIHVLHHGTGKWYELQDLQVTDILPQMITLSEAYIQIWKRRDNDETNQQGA
Procedure, shortened: as §1

USP4 = target: T4, USP4 (UniProt Q13107)
T4 sequence (whole entry): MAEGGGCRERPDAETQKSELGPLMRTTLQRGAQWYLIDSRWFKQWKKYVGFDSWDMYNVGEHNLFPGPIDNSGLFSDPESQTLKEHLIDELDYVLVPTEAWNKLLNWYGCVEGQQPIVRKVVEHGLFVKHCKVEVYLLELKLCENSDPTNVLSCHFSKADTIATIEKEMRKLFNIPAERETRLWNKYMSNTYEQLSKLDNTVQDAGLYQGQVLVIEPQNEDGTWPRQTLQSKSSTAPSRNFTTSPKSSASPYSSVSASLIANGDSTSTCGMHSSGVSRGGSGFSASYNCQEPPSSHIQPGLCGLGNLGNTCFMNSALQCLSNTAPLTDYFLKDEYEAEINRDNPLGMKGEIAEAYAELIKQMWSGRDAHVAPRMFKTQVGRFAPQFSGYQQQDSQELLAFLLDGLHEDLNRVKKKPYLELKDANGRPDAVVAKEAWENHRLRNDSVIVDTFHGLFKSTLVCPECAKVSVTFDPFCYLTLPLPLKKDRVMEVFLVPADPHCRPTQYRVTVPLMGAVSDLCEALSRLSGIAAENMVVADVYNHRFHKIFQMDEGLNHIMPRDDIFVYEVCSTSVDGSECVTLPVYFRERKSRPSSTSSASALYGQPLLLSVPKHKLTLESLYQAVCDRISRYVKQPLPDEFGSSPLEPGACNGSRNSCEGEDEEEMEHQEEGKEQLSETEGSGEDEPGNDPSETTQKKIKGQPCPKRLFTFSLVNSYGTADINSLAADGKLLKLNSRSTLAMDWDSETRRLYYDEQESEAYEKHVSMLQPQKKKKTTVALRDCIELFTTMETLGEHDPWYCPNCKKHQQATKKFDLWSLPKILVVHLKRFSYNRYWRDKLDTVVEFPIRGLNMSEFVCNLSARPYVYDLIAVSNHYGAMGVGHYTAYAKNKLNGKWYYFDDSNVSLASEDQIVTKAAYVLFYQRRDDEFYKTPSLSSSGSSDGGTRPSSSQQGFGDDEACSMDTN
Procedure, shortened: as §1

Measured: log2 ratio of Biotin-Ahx-Ub-VS probe labelling

Cc1ccc(CNC(=O)CCl)nc1C.Cl
inactive: USP34 -0.103 | USP36 0.158 | USP38 0.0543 | USP39 0.0861 | USP4 0.0382
